Assays:
Test in all cases: DAPPL (digital affinity profiling via proximity ligation, sequencing); 10 mM Tris-HCl pH 7.5, 50 mM NaCl, 1 mM DTT, 4% glycerol, room temperature, 30 min; GST-TFs on glutathione beads, 16-mer random dsDNA library, 0.1% formaldehyde crosslink after washing; high values mean tight binding
FEV = biological target: T1, FEV (Homo sapiens, UniProt Q99581 1-238); settings: protein: recombinant; tags: N-terminal GST; dsDNA, one strand shown
T1 sequence: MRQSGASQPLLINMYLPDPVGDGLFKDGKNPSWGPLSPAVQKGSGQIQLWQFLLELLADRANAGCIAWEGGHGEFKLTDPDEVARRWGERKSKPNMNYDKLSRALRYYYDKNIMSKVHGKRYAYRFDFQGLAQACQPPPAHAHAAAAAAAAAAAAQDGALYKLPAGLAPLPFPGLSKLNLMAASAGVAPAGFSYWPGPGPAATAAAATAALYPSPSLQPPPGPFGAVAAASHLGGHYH
Outline: (§1)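 Human transcription factors carrying a GST fusion were produced in yeast, bound to glutathione beads, tagged with DNA barcodes and pooled together with a tag-only sample. Each pool was held with 200 nmole of a random double-stranded 16-mer DNA library in Tris/NaCl/DTT/glycerol buffer for 30 min at room temperature, then washed, crosslinked in 0.1% formaldehyde, proximity-ligated with BsaI/T4 ligase (1 h, 37 °C), PCR-amplified and sequenced on an Illumina NextSeq500. Binding signal is the read frequency of each hexamer for a given factor divided by its frequency in the tag-only sample.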

ETV5 = ETV5 (Homo sapiens, UniProt P41161 1-510); settings: protein: recombinant; tags: N-terminal GST; dsDNA, one strand shown
ETV5, sequence (P41161 whole entry): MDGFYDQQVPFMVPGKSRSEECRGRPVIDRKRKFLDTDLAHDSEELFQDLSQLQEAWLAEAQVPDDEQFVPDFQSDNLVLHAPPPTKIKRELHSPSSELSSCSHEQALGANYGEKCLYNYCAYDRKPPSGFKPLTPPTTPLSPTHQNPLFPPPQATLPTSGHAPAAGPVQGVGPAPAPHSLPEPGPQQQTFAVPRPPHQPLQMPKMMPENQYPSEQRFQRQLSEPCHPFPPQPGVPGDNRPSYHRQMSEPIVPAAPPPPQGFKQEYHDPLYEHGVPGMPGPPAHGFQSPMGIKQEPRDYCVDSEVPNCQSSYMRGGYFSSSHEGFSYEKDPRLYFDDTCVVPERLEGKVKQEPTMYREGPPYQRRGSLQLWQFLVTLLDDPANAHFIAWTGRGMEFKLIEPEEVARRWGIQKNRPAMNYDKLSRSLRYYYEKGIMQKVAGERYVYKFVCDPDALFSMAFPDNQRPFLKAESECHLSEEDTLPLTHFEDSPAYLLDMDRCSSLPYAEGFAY
Outline: as §1

HSF1 = HSF1 (Homo sapiens, UniProt Q00613 1-529); settings: protein: recombinant; tags: N-terminal GST; chain copies: 3; dsDNA, one strand shown
HSF1, sequence (Q00613 whole entry): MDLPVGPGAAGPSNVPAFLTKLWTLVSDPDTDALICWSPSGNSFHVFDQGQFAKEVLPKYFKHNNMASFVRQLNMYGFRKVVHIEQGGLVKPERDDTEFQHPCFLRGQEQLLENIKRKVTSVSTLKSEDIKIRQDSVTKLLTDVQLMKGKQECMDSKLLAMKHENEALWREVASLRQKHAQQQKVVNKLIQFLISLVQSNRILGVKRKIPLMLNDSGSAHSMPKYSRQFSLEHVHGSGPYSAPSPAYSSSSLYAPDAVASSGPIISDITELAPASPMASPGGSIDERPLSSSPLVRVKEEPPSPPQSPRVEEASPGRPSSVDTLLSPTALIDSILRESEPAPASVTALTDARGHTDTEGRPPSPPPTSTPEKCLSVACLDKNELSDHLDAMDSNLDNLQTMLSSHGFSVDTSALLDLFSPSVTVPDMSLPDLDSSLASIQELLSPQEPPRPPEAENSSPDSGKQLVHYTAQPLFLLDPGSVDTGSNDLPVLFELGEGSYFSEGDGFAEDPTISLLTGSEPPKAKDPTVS
Outline: as §1

SPIC = biological target: T2, SPIC (Homo sapiens, UniProt Q8N5J4 1-248); settings: protein: recombinant; tags: N-terminal GST; dsDNA, one strand shown
T2 sequence: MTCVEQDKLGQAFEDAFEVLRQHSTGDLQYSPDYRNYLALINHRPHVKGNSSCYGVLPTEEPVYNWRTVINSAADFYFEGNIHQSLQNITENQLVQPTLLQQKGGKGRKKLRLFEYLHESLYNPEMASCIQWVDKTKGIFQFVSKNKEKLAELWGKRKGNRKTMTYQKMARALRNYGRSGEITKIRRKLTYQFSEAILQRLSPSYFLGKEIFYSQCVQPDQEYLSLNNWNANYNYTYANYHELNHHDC
Outline: as §1

ELF4 = ELF4 (Homo sapiens, UniProt Q99607 1-663); settings: protein: recombinant; tags: N-terminal GST; dsDNA, one strand shown
ELF4, sequence (Q99607 whole entry): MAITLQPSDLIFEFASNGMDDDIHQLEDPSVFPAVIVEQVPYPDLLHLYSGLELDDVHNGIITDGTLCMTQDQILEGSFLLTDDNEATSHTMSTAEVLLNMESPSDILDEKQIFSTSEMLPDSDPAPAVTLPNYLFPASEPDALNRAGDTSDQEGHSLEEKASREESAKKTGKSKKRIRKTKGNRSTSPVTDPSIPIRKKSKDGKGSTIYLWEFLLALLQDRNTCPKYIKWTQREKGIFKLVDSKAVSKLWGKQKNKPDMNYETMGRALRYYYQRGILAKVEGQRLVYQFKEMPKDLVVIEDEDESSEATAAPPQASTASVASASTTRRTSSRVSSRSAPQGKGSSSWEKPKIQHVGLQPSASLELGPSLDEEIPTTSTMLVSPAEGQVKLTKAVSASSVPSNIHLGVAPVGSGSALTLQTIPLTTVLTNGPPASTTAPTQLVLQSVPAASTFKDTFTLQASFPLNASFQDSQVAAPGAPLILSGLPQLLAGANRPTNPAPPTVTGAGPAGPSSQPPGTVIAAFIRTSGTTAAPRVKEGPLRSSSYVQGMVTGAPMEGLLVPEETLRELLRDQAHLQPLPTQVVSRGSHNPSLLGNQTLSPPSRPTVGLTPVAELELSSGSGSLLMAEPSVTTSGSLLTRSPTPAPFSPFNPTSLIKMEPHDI
Outline: as §1

ELK4 = biological target: T3, ELK4 (Homo sapiens, UniProt P28324-2 1-405); settings: protein: recombinant; tags: N-terminal GST; dsDNA, one strand shown
T3 sequence: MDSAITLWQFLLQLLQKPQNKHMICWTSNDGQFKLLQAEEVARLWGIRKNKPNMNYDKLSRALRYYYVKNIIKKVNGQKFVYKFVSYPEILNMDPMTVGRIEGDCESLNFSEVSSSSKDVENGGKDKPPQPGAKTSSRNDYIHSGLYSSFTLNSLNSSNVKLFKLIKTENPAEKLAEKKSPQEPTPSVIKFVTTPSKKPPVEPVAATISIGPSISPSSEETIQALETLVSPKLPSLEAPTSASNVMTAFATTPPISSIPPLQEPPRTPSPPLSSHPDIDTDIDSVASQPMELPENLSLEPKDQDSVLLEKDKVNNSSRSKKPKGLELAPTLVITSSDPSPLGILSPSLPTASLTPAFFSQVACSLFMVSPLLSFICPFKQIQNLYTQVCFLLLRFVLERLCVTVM
Outline: as §1

ETV2 = biological target: T4, ETV2 (Homo sapiens, UniProt O00321 1-342); settings: protein: recombinant; tags: N-terminal GST; dsDNA, one strand shown
T4 sequence: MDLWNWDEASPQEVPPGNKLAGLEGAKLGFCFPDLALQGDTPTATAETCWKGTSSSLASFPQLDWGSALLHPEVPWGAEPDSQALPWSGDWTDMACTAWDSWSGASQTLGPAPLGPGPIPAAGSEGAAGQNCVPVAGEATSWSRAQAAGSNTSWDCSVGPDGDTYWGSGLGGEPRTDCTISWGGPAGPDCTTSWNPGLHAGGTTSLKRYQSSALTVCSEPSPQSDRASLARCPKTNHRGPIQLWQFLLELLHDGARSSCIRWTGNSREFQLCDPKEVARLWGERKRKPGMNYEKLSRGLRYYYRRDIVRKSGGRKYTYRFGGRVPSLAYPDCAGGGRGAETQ
Outline: as §1

ELF3 = biological target: T5, ELF3 (Homo sapiens, UniProt P78545 1-371); settings: protein: recombinant; tags: N-terminal GST; dsDNA, one strand shown
T5 sequence: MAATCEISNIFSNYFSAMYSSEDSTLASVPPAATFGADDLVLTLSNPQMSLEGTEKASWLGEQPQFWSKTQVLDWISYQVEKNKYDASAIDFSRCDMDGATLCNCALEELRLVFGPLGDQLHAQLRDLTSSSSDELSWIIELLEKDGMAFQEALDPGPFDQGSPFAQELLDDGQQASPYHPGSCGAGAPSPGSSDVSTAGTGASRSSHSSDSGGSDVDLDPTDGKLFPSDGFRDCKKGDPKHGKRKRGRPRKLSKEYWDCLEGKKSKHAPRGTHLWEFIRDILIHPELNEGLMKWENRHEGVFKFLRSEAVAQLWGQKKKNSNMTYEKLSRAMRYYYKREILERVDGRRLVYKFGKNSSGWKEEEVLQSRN
Outline: as §1

CRX = CRX (Homo sapiens, UniProt O43186 1-299); settings: protein: recombinant; tags: N-terminal GST; dsDNA, one strand shown
CRX, sequence (O43186 whole entry): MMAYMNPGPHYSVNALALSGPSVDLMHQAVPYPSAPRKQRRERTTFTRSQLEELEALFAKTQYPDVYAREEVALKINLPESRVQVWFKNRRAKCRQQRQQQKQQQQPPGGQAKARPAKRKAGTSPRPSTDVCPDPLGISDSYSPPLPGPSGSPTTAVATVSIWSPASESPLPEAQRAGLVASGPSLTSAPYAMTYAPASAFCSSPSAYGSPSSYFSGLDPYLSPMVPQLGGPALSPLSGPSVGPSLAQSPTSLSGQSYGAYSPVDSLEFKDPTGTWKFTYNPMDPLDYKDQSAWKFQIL
Outline: as §1

ETV1 = ETV1 (Homo sapiens, UniProt P50549 1-477); settings: protein: recombinant; tags: N-terminal GST; dsDNA, one strand shown
ETV1, sequence (P50549 whole entry): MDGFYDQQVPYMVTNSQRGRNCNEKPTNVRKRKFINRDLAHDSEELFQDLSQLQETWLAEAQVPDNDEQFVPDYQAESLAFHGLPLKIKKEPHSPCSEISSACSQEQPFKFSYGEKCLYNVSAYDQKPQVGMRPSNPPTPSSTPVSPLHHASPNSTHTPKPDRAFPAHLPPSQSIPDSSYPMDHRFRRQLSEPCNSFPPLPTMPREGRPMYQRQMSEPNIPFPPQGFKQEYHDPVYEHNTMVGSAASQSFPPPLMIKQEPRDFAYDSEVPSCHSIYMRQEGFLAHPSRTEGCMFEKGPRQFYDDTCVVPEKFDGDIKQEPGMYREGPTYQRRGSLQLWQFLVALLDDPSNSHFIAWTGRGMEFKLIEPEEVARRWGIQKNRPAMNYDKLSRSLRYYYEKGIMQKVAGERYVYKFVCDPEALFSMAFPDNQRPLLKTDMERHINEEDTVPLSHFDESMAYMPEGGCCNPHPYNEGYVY
Outline: as §1

ERF = biological target: T6, ERF (Homo sapiens, UniProt P50548 1-548); settings: protein: recombinant; tags: N-terminal GST; dsDNA, one strand shown
T6 sequence: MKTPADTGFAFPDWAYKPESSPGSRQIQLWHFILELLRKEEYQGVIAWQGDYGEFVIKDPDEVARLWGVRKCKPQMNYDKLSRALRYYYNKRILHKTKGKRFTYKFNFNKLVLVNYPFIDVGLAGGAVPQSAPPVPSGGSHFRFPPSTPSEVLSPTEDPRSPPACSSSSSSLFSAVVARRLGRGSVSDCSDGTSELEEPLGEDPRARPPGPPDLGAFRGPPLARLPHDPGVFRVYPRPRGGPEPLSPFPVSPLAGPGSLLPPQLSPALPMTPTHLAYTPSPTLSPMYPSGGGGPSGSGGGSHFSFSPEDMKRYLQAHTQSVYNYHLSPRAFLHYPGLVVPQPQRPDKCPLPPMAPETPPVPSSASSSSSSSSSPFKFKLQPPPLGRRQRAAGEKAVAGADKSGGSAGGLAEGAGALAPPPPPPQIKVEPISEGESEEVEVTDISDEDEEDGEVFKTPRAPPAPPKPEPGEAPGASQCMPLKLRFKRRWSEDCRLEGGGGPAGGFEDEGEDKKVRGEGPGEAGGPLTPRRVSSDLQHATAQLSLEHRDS
Outline: as §1

ETV3L = biological target: T7, ETV3L (Homo sapiens, UniProt Q6ZN32 1-361); settings: protein: recombinant; tags: N-terminal GST; dsDNA, one strand shown
T7 sequence: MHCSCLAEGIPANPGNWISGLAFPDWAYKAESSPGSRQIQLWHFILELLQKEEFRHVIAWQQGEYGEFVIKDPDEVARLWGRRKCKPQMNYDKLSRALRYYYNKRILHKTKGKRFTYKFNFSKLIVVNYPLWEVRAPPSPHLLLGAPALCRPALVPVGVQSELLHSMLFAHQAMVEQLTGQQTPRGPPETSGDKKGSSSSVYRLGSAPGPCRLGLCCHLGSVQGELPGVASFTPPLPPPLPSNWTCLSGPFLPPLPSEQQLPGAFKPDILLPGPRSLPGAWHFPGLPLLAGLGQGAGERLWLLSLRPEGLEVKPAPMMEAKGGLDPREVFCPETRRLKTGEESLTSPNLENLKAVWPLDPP
Outline: as §1

ETS2 = biological target: T8, ETS2 (Homo sapiens, UniProt P15036 1-469); settings: protein: recombinant; tags: N-terminal GST; dsDNA, one strand shown
T8 sequence: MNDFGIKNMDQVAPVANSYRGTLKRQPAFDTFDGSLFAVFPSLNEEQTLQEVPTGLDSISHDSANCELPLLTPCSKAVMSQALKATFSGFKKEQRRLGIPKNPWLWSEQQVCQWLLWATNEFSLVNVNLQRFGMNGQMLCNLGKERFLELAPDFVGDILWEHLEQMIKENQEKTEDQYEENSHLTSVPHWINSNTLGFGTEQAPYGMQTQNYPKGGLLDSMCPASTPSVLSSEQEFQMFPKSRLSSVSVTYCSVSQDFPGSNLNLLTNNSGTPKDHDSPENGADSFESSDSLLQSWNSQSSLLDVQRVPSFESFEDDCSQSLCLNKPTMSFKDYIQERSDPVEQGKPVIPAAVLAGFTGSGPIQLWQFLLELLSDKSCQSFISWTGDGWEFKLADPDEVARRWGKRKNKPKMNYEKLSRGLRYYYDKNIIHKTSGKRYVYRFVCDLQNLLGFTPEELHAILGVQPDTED
Outline: as §1

SPDEF = biological target: T9, SPDEF (Homo sapiens, UniProt O95238 1-335); settings: protein: recombinant; tags: N-terminal GST; dsDNA, one strand shown
T9 sequence: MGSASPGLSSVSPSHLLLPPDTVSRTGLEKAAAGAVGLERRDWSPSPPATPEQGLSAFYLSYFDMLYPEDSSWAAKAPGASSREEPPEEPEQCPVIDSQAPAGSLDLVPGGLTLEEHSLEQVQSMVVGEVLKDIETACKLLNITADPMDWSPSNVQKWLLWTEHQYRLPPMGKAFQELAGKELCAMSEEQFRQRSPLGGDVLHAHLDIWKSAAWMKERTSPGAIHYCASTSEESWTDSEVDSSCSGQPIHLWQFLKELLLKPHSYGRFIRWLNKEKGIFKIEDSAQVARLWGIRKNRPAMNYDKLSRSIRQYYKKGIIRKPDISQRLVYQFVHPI
Outline: as §1

ETV7 = biological target: T10, ETV7 (Homo sapiens, UniProt Q9Y603 1-341); settings: protein: recombinant; tags: N-terminal GST; dsDNA, one strand shown
T10 sequence: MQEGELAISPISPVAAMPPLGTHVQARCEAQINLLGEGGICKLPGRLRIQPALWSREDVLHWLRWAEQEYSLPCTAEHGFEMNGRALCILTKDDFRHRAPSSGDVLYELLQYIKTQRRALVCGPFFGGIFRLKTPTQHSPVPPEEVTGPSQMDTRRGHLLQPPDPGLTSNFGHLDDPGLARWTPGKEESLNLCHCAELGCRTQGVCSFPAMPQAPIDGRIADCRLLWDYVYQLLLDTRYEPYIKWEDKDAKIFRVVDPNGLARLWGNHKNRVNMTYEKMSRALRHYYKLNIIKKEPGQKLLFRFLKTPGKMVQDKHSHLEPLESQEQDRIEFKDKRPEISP
Outline: as §1

ELF5 = biological target: T11, ELF5 (Homo sapiens, UniProt Q9UKW6-2 1-255); settings: protein: recombinant; tags: N-terminal GST; dsDNA, one strand shown
T11 sequence: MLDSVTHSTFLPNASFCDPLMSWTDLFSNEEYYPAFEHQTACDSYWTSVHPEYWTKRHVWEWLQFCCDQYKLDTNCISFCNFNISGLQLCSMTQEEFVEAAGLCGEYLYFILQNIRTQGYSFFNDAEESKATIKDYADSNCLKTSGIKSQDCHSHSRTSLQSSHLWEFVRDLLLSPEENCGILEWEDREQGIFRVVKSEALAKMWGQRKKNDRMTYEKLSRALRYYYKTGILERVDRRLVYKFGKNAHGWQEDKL
Outline: as §1

ETV3 = biological target: T12, ETV3 (Homo sapiens, UniProt P41162-2 1-143); settings: protein: recombinant; tags: N-terminal GST; dsDNA, one strand shown
T12 sequence: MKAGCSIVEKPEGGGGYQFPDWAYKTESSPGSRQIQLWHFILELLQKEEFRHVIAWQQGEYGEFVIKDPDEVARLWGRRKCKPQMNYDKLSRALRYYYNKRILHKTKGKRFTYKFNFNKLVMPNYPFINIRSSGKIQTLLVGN
Outline: as §1

ETV6 = ETV6 (Homo sapiens, UniProt P41212 1-452); settings: protein: recombinant; tags: N-terminal GST; dsDNA, one strand shown
ETV6, sequence (P41212 whole entry): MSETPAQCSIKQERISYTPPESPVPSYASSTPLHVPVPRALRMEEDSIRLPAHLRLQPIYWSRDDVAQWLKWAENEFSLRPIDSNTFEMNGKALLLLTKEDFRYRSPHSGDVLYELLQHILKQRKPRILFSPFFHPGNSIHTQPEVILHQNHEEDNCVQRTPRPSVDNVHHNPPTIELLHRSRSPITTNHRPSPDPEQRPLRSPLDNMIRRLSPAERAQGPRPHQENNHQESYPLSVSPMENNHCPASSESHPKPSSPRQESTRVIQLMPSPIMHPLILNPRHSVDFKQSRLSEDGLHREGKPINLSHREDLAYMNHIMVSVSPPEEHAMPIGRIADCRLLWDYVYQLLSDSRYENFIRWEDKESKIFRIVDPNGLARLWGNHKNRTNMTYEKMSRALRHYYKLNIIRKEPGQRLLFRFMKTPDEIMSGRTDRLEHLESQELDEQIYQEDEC
Outline: as §1

Sequence	binding signal (FEV)	binding signal (ETV5)	binding signal (HSF1)	binding signal (SPIC)	binding signal (ELF4)	binding signal (ELK4)	binding signal (ETV2)	binding signal (ELF3)	binding signal (CRX)	binding signal (ETV1)	binding signal (ERF)	binding signal (ETV3L)	binding signal (ETS2)	binding signal (SPDEF)	binding signal (ETV7)	binding signal (ELF5)	binding signal (ETV3)	binding signal (ETV6)
AAAATC	1.19 fold enrichment (6-mer frequency, TF over GST control)	1.19 fold enrichment (6-mer frequency, TF over GST control)	1.51 fold enrichment (6-mer frequency, TF over GST control)	1.07 fold enrichment (6-mer frequency, TF over GST control)	1.23 fold enrichment (6-mer frequency, TF over GST control)	1.05 fold enrichment (6-mer frequency, TF over GST control)	1.28 fold enrichment (6-mer frequency, TF over GST control)	1.11 fold enrichment (6-mer frequency, TF over GST control)	1.62 fold enrichment (6-mer frequency, TF over GST control)	1.12 fold enrichment (6-mer frequency, TF over GST control)	1.17 fold enrichment (6-mer frequency, TF over GST control)	1.18 fold enrichment (6-mer frequency, TF over GST control)	1.14 fold enrichment (6-mer frequency, TF over GST control)	1.2 fold enrichment (6-mer frequency, TF over GST control)	1.16 fold enrichment (6-mer frequency, TF over GST control)	1.15 fold enrichment (6-mer frequency, TF over GST control)	1.13 fold enrichment (6-mer frequency, TF over GST control)	1.19 fold enrichment (6-mer frequency, TF over GST control)
GATCCT	1.23 fold enrichment (6-mer frequency, TF over GST control)	1.27 fold enrichment (6-mer frequency, TF over GST control)	1.41 fold enrichment (6-mer frequency, TF over GST control)	1.21 fold enrichment (6-mer frequency, TF over GST control)	1.35 fold enrichment (6-mer frequency, TF over GST control)	1.24 fold enrichment (6-mer frequency, TF over GST control)	1.43 fold enrichment (6-mer frequency, TF over GST control)	1.03 fold enrichment (6-mer frequency, TF over GST control)	1.66 fold enrichment (6-mer frequency, TF over GST control)	1.34 fold enrichment (6-mer frequency, TF over GST control)	1.3 fold enrichment (6-mer frequency, TF over GST control)	1.21 fold enrichment (6-mer frequency, TF over GST control)	1.32 fold enrichment (6-mer frequency, TF over GST control)	1.84 fold enrichment (6-mer frequency, TF over GST control)	1.2 fold enrichment (6-mer frequency, TF over GST control)	1.29 fold enrichment (6-mer frequency, TF over GST control)	1.25 fold enrichment (6-mer frequency, TF over GST control)	1.28 fold enrichment (6-mer frequency, TF over GST control)

From paper PMC7862700, “An all-to-all approach to the identification of sequence-specific readers for epigenetic DNA modifications on cytosine”
